# Among all 52,000 compounds or so, about 4,300 (8.3%) were called active. Only a selection was taken, and actives are over-represented in it overall. Values without a mark were called inactive. Cut-off read from the data, not from the text of the source: active = survival mostly below about 52% (no sharp cut-off); inactive = mostly above about 56%.
# Test system: DeltatarO mutant
# Experiment: growth inhibition of S. aureus wild type versus tarO mutant, primary screen, teichoic acid synthesis inhibitors, RN4220, OD600 (AID 463173)
# Settings: OD600, 18 h, stronger effect = lower value, screened at 18.75 µg/mL (by protocol)
row,Structure (SMILES),survival
1,CCN(C(=O)CSc1nc2ccccc2n1CC(=O)Nc1ccccc1C)c1ccccc1,-5% (active)
2,Cn1c(=O)n(C)c2cc(N3CCCCC3)c(NC(=O)c3ccc(Cl)cc3)cc21,74%
3,O=C(CCCSc1nc(-c2ccco2)cc(C(F)(F)F)n1)NC1CCCCC1,86%
4,Cc1cc(NC(=O)C(C)(C)Oc2ccc(Cl)cc2)cc(-c2nc3ncccc3o2)c1O,82%
5,CCCCS(=O)(=O)CC(O)CSc1nc(-c2ccc(C)cc2)cc(-c2ccccc2)c1C#N (centres undefined),68%
6,O=C(c1cccc(Cl)c1)N1c2ncnn2C2(CCCCC2)[C@@H]2CCCC[C@@H]21,80%
7,COc1cc(NC(=O)C(Cc2ccccc2)NS(=O)(=O)c2cccs2)cc(OC)c1 (centres undefined),102%
8,CCc1ccccc1NC(=O)C1(C)Cc2ccccc2C(=O)O1 (centres undefined),97%
9,O=C(CC1(c2ccc(Cl)cc2)C(=O)c2ccccc2C1=O)N1CCOCC1,79%
10,Cc1ccc2c(c1)C(=O)C(=O)N2Cc1ccc(OC(C)C)cc1,120%
11,COc1ccccc1Cn1c(CNS(=O)(=O)c2ccc3c(c2)CCCC3)nc2cccnc21,96%
12,CC(C)Oc1ccc(CNC(=O)Nc2ccc3c(c2)N(C)C(=O)c2ccccc2S3)cc1,94%
13,Cc1cccc(NC(=O)CSc2nc3c(c(=O)[nH]2)CN(Cc2ccc4c(c2)OCO4)CC3)c1C,78%
14,Cc1nonc1OCCn1nnc(N)n1,95%
15,CC1CCN(c2nc3ccc(C(=O)NCc4ccc(Cl)cc4)cc3s2)CC1,128%
16,CC1CCCCN1CC(=O)N1CCCc2c1c(=O)oc1ccc(OCc3ccccc3)cc21 (centres undefined),77%
17,COc1ccc2oc(=O)c(C(=O)NCc3cccnc3)cc2c1,83%

row,Structure (SMILES),survival
1,Cc1ccc(N2CC(NC(=O)C3CCCC3)CC2=O)cc1C (centres undefined),103%
2,COc1ccc(CCNC(=O)Cn2ncc3c(=O)oc4ccccc4c32)c(OC)c1,89%
3,CCOc1ccc(CCNC(=O)CCCn2c(=O)c3cccn3c3ccccc32)cc1,72%
4,Cc1cccc(-c2noc(CNC(=O)c3ccco3)n2)c1,83%
5,CN(C)c1ccc(-c2nc(-c3ccccn3)no2)cc1[N+](=O)[O-],42% (active)
6,Cc1cccc(C(=O)Nc2ccc3oc(-c4cccc5c(Br)cccc45)nc3c2)c1,67%
7,CCCOC(=O)c1ccc(Nc2nc3ccccc3nc2-n2nc(C)cc2C)cc1,24% (active)
8,CC(C)CSc1oc(-c2ccco2)nc1S(=O)(=O)c1ccc(Br)cc1,33% (active)
9,C=CCC(NCc1ccco1)c1ccccc1 (centres undefined),69%
10,COC(=O)c1c(NC(=O)c2ccc(C(C)(C)C)cc2)sc2c1CCC(C)C2 (centres undefined),85%
11,Cc1cccc(CNC(=O)Cn2ccc3cc(S(=O)(=O)N4CCCCCC4)ccc32)c1,-5% (active)
12,Cc1nc(-c2ccccc2)sc1-c1ccc(SCC(=O)Nc2ccc(F)cc2F)nn1,19% (active)
13,COc1ccc(N2CCN(S(=O)(=O)c3ccc(-c4ccno4)cc3OC)CC2)cc1,6% (active)
14,Cc1cc(C)c2sc(NC(=O)c3ccc(S(=O)(=O)N4CCCC4)cc3)nc2c1,37% (active)
15,O=C(CN1C(=O)CSc2ccc(S(=O)(=O)N3CCCC3)cc21)NCc1ccccc1Cl,87%
16,Cc1cc(C)c(-c2n[nH]c3c2C(c2ccccc2F)N(CCO)C3=O)c(O)c1 (centres undefined),77%
17,Cc1ccc(NC(=O)N2CCN(c3cc(-c4noc(C)n4)ccc3C)CC2)c(C)c1,88%
